From PubChem BioAssay AID1159580 (chemical genetic matrix, 2015)
“And” between values parts separate entries of the source, which are not always exact repeats. Identical values can stand only once. Hit rate of the full screen: of about 5,500 compounds, about 2,000 (36%) were called active. Another 18% or so got no clear call; they are omitted. No stated cut-off is given here; in the data, active means normalized growth mostly below about 0.91 (no sharp cut-off); inconclusive means no clear call, values can overlap the other calls; inactive means mostly above about 0.92. The list shows a part of the results.

Test: chemical genetic growth profiling, strain panel (AID 1159580);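 further: tested at 20 µM; growth read once vehicle control cultures reached saturation at 30 °C; 1 = growth at the plate median or of vehicle wells; lower values mean less growth of the strain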
Details: S. cerevisiae deletion strains, growth OD

Measured: normalized growth

CC(C)(O)[C@@H]1[C@H]2OC(=O)[C@@H]1[C@]1(O)C[C@H]3O[C@]34C(=O)O[C@H]2[C@]14C
inactive: locus YAL013W, strain DEP1, hits give low values 1 | locus YAL021C, strain ccr4, hits give low values 1.01 | locus YAL026C, strain drs2, hits give low values 1.01 | locus YAL030W, strain snc1, hits give low values 1 | locus YBL061C, strain skt5, hits give low values 1 | locus YBR009C, strain hhf1, hits give low values 0.998 | locus YBR021W, strain FUR4, hits give low values 1 | locus YBR023C, strain chs3, hits give low values 1.01 | locus YBR171W, strain sec66, hits give low values 0.99 | locus YBR229C, strain ROT2, hits give low values 1 | locus YBR231C, strain swc5, hits give low values 0.991 | locus YBR279W, strain paf1, hits give low values 1.01 | locus YCL011C, strain gbp2, hits give low values 1.01 | locus YCL016C, strain dcc1, hits give low values 1.01 | locus YCL029C, strain bik1, hits give low values 1.01 | locus YCL061C, strain MRC1, hits give low values 1 | locus YCL069W, strain vba3, hits give low values 1.01 | locus YCR088W, strain abp1, hits give low values 1 | locus YDL005C, strain med2, hits give low values 0.988 | locus YDL035C, strain GPR1, hits give low values 1 | locus YDL040C, strain nat1, hits give low values 1 | locus YDL074C, strain BRE1, hits give low values 1.02 | locus YDL101C, strain DUN1, hits give low values 1.01 | locus YDL134C, strain PPH21, hits give low values 1 | locus YDL185W, strain tfp1, hits give low values 1.01 | locus YDL192W, strain arf1, hits give low values 1.02 | locus YDR001C, strain nth1, hits give low values 1.01 | locus YDR069C, strain doa4, hits give low values 1.01 | locus YDR101C, strain arx1, hits give low values 1 | locus YDR137W, strain rgp1, hits give low values 1 | locus YDR150W, strain NUM1, hits give low values 1 | locus YDR159W, strain sac3, hits give low values 0.993 | locus YDR162C, strain NBP2, hits give low values 1.01 | locus YDR195W, strain ref2 0.988 | locus YDR297W, strain sur2, hits give low values 0.993 | locus YDR318W, strain mcm21, hits give low values 1.01 | locus YDR334W, strain swr1, hits give low values 1.02 | locus YDR335W, strain msn5, hits give low values 1 | locus YDR388W, hits give low values 1.02 | locus YDR392W, strain spt3, hits give low values 0.939 | locus YDR502C, strain sam2, hits give low values 1.03 | locus YEL003W, strain gim4, hits give low values 1 | locus YEL037C, strain rad23, hits give low values 1.02 | locus YEL061C, strain CIN8 (second series), hits give low values 1.01 | locus YEL061C, strain CIN8, hits give low values 1 | locus YER015W, strain faa2, hits give low values 1.01 | locus YER016W, strain bim1, hits give low values 0.997 | locus YER110C, hits give low values 1.02 | locus YER111C, strain swi4, hits give low values 1 | locus YER155C, strain BEM2 (second series), hits give low values 1.01 | locus YER155C, strain BEM2, hits give low values 1 | locus YER167W, strain BCK2, hits give low values 1 | locus YFR010W, strain ubp6, hits give low values 1.01 | locus YGL078C, strain dbp3, hits give low values 1.01 | locus YGL086W, strain mad1, hits give low values 1.02 | locus YGL167C, strain pmr1, hits give low values 1 | locus YGL173C, strain kem1, hits give low values 1 | locus YGL227W, strain vid30, hits give low values 0.993 | locus YGL240W, strain doc1, hits give low values 1 | locus YGL248W, strain PDE1, hits give low values 1.01 | locus YGL253W, strain hxk2, hits give low values 1.01 | locus YGR078C, strain PAC10, hits give low values 1 | locus YGR135W, strain pre9, hits give low values 1 | locus YGR252W, strain gcn5, hits give low values 0.994 | locus YHR013C, strain ard1, hits give low values 0.988 | locus YHR027C, strain rpn1, hits give low values 1.01 | locus YHR030C, strain SLT2, hits give low values 1.01 and 1.03 | locus YHR079C, strain IRE1 (second series), hits give low values 1.01 | locus YHR079C, strain IRE1, hits give low values 1.03 | locus YHR094C, strain hxt1, hits give low values 1.01 | locus YHR129C, strain ARP1, hits give low values 1 | locus YHR142W, strain chs7, hits give low values 1.01 | locus YHR200W, strain rpn10, hits give low values 1.03 | locus YIL066C, strain RNR3, hits give low values 1.01 | locus YIL073C, strain SPO22, hits give low values 1.06 | locus YIL125W, strain kgd1, hits give low values 1.01 | locus YIR030C, strain dcg1, hits give low values 1.02 | locus YJL092W, strain hpr5, hits give low values 1 | locus YJL095W, strain BCK1 (second series), hits give low values 1 | locus YJL095W, strain BCK1, hits give low values 0.997 and 1.04 | locus YJL115W, strain asf1, hits give low values 1.01 | locus YJL129C, strain trk1, hits give low values 1 | locus YJL134W, strain LCB3, hits give low values 1.01 | locus YJL154C, strain vps35, hits give low values 1.01 | locus YJL164C, strain tpk1, hits give low values 0.999 | locus YJL166W, strain qcr8, hits give low values 1 | locus YJL168C, strain set2, hits give low values 1.01 | locus YJL187C, strain SWE1 (second series), hits give low values 1.01 | locus YJL187C, strain SWE1, hits give low values 1.01 | locus YJR043C, strain POL32, hits give low values 1.01 | locus YJR066W, strain TOR1, hits give low values 0.965 | locus YJR075W, strain HOC1, hits give low values 1.01 | locus YKL009W, strain mrt4, hits give low values 1.02 | locus YKL068W, hits give low values 1 | locus YKL085W, strain MDH1 (second series), hits give low values 1 | locus YKL085W, strain MDH1, hits give low values 1 | locus YKL160W, strain elf1, hits give low values 0.998 | locus YKL190W, strain CNB1, hits give low values 1.01 | locus YKR001C, strain vps1, hits give low values 1.05 | locus YKR026C, strain gcn3, hits give low values 1.01 | locus YKR091W, strain srl3, hits give low values 1 | locus YLL001W, strain dnm1, hits give low values 0.996 | locus YLL026W, hits give low values 0.999 | locus YLL041C, strain sdh2, hits give low values 1.01 | locus YLR027C, strain aat2, hits give low values 1.03 | locus YLR039C, strain RIC1, hits give low values 0.995 | locus YLR058C, strain SHM2, hits give low values 1 | locus YLR102C, strain apc9, hits give low values 1.01 | locus YLR113W, strain HOG1, hits give low values 0.982 | locus YLR221C, strain rsa3, hits give low values 0.999 | locus YLR258W, strain gsy2, hits give low values 0.997 | locus YLR262C, strain YPT6 (second series), hits give low values 0.991 | locus YLR262C, strain YPT6, hits give low values 1.02 | locus YLR268W, strain sec22, hits give low values 1.02 | locus YLR320W, strain mms22, hits give low values 1 | locus YLR330W, strain CHS5, hits give low values 1.01 | locus YLR342W, strain FKS1 (second series), hits give low values 1.02 | locus YLR342W, strain FKS1, hits give low values 1.01 | locus YLR357W, strain rsc2, hits give low values 1.02 | locus YLR370C, strain arc18, hits give low values 1 | locus YLR371W, strain rom2, hits give low values 1.02 | locus YLR384C, strain iki3, hits give low values 0.994 | locus YLR418C, strain cdc73, hits give low values 0.997 | locus YML016C, strain PPZ1, hits give low values 1.01 | locus YML032C, strain rad52, hits give low values 1.02 | locus YML120C, strain ndi1, hits give low values 1.01 | locus YML124C, strain tub3, hits give low values 1 | locus YMR058W, strain fet3, hits give low values 1.01 | locus YMR078C, strain ctf18, hits give low values 1.01 | locus YMR125W, strain sto1, hits give low values 1.01 | locus YMR129W, hits give low values 1 | locus YMR205C, strain PFK2, hits give low values 0.988 | locus YMR223W, strain ubp8, hits give low values 1.01 | locus YMR231W, strain pep5, hits give low values 1 | locus YMR263W, strain SAP30, hits give low values 1.01 | locus YMR307W, strain GAS1, hits give low values 1.03 | locus YNL067W, strain RPL9B, hits give low values 1 | locus YNL071W, strain lat1, hits give low values 1.01 | locus YNL128W, strain TEP1, hits give low values 1.03 | locus YNL153C, strain GIM3, hits give low values 1 | locus YNL183C, strain NPR1, hits give low values 0.987 | locus YNL209W, strain ssb2, hits give low values 1.01 | locus YNL233W, strain BNI4, hits give low values 0.996 | locus YNL248C, strain rpa49, hits give low values 0.958 | locus YNL250W, strain rad50, hits give low values 1 | locus YNL271C, strain bni1, hits give low values 1.01 | locus YNL298W, strain CLA4, hits give low values 1.02 | locus YNL307C, strain MCK1, hits give low values 1.03 | locus YNL322C, strain KRE1 (second series), hits give low values 0.998 | locus YNL322C, strain KRE1, hits give low values 1 | locus YNR049C, strain mso1, hits give low values 1.01 | locus YNR052C, strain pop2, hits give low values 1.01 | locus YOL006C, strain TOP1, hits give low values 1.02 | locus YOL012C, strain htz1 1.37 | locus YOL147C, strain pex11, hits give low values 1.01 | locus YOR001W, strain rrp6, hits give low values 1.02 | locus YOR061W, strain CKA2, hits give low values 1.02 | locus YOR069W, strain VPS5, hits give low values 1.01 | locus YOR070C, strain gyp1, hits give low values 1.02 | locus YOR080W, strain dia2, hits give low values 0.992 | locus YOR083W, strain WHI5, hits give low values 0.988 | locus YOR106W, strain vam3, hits give low values 1.01 | locus YOR136W, strain idh2, hits give low values 1.01 | locus YOR144C, strain elg1, hits give low values 1.02 | locus YOR184W, strain ser1, hits give low values 1.02 | locus YOR231W, strain MKK1, hits give low values 1.02 | locus YOR265W, strain rbl2, hits give low values 1.01 | locus YOR270C, strain vph1, hits give low values 1.02 | locus YOR290C, strain snf2, hits give low values 0.982 | locus YOR316C, strain cot1, hits give low values 1.01 | locus YPL051W, strain arl3, hits give low values 1.04 | locus YPL055C, strain LGE1, hits give low values 1.01 | locus YPL078C, strain atp4, hits give low values 1.01 | locus YPL106C, strain sse1, hits give low values 0.987 | locus YPL240C, strain hsp82, hits give low values 0.997 | locus YPL241C, strain CIN2, hits give low values 1.01 | locus YPL256C, strain CLN2, hits give low values 1.02 | locus YPR119W, strain clb2, hits give low values 1.01 | locus YPR141C, strain kar3, hits give low values 1 | locus YPR163C, strain tif3, hits give low values 1.03 | locus YPR167C, strain met16, hits give low values 1.01 | strain wtn01, hits give low values 1.03
